This is an account of results in PubChem BioAssay (EPA / NIEHS).

The nature of test [1]: ATG_CRE_CIS: Attagene CIS-FACTORIAL HepG2 Assay for human cAMP Responsive Element (CRE) binding protein 3 (AID 2282926). The settings on record: HepG2 CRE cis-reporter, Attagene multiplexed mRNA; actives raise or lower the signal. The gist of the method:
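We dosed HepG2 cells bearing multiple cis-promoter reporter units for 24 h and measured reporter mRNA by RT-PCR with capillary electrophoresis detection. Bidirectional concentration-response fitting used DMSO as negative control.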

Test [2] concerns the target CCAAT/enhancer-binding protein beta (Homo sapiens) (UniProt P17676). In words: ATG_C_EBP_CIS: Attagene CIS-FACTORIAL HepG2 Assay for human CCAAT/Enhancer Binding Protein (C/EBP) beta (AID 2282927). The settings on record: HepG2 Attagene cis-factorial transcription factor reporter; actives raise or lower the signal. The procedure, abridged:
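HepG2, transient MRTU transfection, 24 h treatment. RT-PCR plus CE fluorescence; DMSO negative control, bidirectional fit.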

A short description of test [3]: ATG_CMV_CIS: Attagene CIS-FACTORIAL HepG2 Assay for human CMV (Internal Marker) (AID 2282928).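 Note: endpoint acts as a background internal control marker rather than a target.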 The settings on record: HepG2 CMV promoter reporter, transcription factor profiling; actives raise or lower the signal. The gist of the method: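 After transient transfection of HepG2 with reporter transcription units driven by cis-regulatory promoters, cells receive test chemical for 24 h. Labeled reporter amplicons, digested with HpaI, are sized and quantified by capillary electrophoresis against DMSO.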

Test [4] is described as follows: ATG_DR4_LXR_CIS: Attagene CIS-FACTORIAL HepG2 Assay for human Liver X Receptor (LXR), DR4 submotif (AID 2282929). The settings on record: HepG2 Attagene DR4 cis-reporter, mRNA transcription; actives raise or lower the signal. The procedure, abridged:
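Endogenous factor activity at a DR4 cis-element is read as reporter mRNA in transiently transfected HepG2 cells. Exposure lasts 24 h; transcripts are amplified, fluorescently labelled and sized by capillary electrophoresis, with DMSO as baseline.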

Test [5] addresses Aryl hydrocarbon receptor (Homo sapiens) (UniProt P35869). Nature of the test: ATG_Ahr_CIS: Attagene CIS-FACTORIAL HepG2 Assay for human Aryl Hydrocarbon Receptor (Ahr) (AID 2282930). The settings on record: HepG2 AhR cis-factorial reporter transcription; actives raise or lower the signal. The procedure, abridged: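 Endogenous factor activity is tracked through cis-promoter reporter units transfected into HepG2 cells. Transcript levels at 24 h are read by fluorescent RT-PCR and capillary electrophoresis, with activity in either direction scored relative to DMSO.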

The nature of test [6]: ATG_AP_1_CIS: Attagene CIS-FACTORIAL HepG2 Assay for human Activator Protein 1 (AP-1) (AID 2282931). The settings on record: HepG2 Attagene cis-factorial AP-1 reporter mRNA; actives raise or lower the signal. The gist of the method: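 Fluorescence of labelled PCR fragments separated by capillary electrophoresis gives reporter mRNA levels. HepG2 with transfected cis-regulated reporter units, 24 h exposure; DMSO serves as baseline for bidirectional curve fits.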

Test [7] in a line: ATG_AP_2_CIS: Attagene CIS-FACTORIAL HepG2 Assay for human Activator Protein 2 (AP-2) (AID 2282932). Conditions: HepG2 AP-2 cis-reporter, Attagene transcription factor profiling; actives raise or lower the signal. The procedure, abridged:
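Multiplexed mRNA reporter assay in HepG2: cis-regulated units report endogenous factor activity after 24 h treatment. Fluorescence from capillary electrophoresis of RT-PCR products gives the signal, with DMSO as baseline.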

Test [8] can be described thus: ATG_BRE_CIS: Attagene CIS-FACTORIAL HepG2 Assay for human Bone Morphogenetic Protein (BMP) Response Element (BRE) (AID 2282933). The settings on record: HepG2 BMP response element reporter, Attagene transcription factor profiling; actives raise or lower the signal. The gist of the method: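 Endogenous transcription factor activity read in transiently transfected HepG2 cells after 24 h chemical exposure. Bidirectional curve fitting against DMSO; readout is reporter transcript level by RT-PCR with capillary electrophoresis of labelled products.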

Test [9] concerns the target Transcription factor E2F1 (Homo sapiens) (UniProt Q01094). In words: ATG_E2F_CIS: Attagene CIS-FACTORIAL HepG2 Assay for human E2F Transcription Factor 1 (AID 2282935). The settings on record: HepG2 Attagene cis-reporter, E2F reporter RNA transcripts; actives raise or lower the signal. The procedure, abridged: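 Measures reporter transcript levels via RT-PCR with capillary electrophoresis detection in HepG2 cells harboring cis-regulated reporter units; 24 h post-dose; bidirectional curve fitting with DMSO as baseline.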

Structures are written as SMILES. The source made the active and inactive calls. Rule for the calls: active = hit-call score of the fitted dose curve at least 0.9, where 1 is the maximum; inactive = score below 0.9.

Sequence of Aryl hydrocarbon receptor (Homo sapiens) (P35869 whole entry, looked up): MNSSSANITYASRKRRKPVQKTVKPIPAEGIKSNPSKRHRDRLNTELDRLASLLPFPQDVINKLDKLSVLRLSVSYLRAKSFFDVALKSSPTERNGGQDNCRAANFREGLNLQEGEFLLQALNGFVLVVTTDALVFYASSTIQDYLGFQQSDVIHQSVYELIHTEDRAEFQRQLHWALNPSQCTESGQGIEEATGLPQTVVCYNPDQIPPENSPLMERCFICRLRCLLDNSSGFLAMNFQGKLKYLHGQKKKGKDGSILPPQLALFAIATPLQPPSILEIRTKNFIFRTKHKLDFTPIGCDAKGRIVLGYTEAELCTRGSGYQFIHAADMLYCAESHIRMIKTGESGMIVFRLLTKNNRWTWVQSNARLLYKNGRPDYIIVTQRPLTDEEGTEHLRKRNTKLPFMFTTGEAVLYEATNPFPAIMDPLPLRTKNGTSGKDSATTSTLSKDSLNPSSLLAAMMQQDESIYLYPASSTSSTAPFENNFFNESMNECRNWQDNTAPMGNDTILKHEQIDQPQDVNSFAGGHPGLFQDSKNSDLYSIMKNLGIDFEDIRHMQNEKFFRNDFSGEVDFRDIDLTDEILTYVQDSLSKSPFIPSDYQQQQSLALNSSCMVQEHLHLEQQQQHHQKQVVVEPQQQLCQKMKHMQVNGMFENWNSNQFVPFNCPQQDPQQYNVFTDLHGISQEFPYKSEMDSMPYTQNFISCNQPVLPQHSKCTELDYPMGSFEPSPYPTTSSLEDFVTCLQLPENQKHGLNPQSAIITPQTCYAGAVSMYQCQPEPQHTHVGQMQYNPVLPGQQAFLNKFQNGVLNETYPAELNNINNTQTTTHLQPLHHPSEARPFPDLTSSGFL
Sequence of CCAAT/enhancer-binding protein beta (Homo sapiens) (P17676 whole entry, looked up): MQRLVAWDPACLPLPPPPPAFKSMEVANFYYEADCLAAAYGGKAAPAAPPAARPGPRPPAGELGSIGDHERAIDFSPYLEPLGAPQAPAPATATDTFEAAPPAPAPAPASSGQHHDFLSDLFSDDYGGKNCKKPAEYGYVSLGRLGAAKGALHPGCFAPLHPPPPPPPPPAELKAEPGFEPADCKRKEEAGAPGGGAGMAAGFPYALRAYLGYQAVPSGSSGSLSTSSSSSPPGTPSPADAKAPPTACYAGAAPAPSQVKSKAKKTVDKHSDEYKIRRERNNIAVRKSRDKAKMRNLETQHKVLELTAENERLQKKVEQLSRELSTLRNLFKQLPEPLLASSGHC
Sequence of Transcription factor E2F1 (Homo sapiens) (Q01094 whole entry, looked up): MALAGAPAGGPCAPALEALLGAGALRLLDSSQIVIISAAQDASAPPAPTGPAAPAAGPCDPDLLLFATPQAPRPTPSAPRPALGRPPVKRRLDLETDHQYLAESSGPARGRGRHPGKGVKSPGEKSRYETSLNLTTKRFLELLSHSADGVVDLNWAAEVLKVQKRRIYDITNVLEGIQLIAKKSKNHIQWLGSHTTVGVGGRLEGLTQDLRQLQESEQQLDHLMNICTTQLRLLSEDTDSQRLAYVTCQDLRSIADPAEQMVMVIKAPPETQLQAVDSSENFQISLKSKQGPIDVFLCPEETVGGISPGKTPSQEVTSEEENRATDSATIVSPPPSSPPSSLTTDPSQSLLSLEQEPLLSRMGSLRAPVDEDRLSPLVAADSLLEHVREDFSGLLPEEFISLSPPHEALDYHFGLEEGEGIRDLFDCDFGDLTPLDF

As usually defined, the AC50 is the concentration at which the activity in the assay is half-maximal. On to `CCCCCCCCCCCCCCCC(=O)OC[C@H](O)[C@H]1OC(=O)C(O)=C1O`, for which the AC50 in test [1] was 29.3 µM (active); in test [2], 67.7 µM (active); in [4] it was 76.2 µM (active); in test [5], 78 µM (active); in test [8], 9.68 µM (active). Further, the molecule was called inactive in test [3], in [6], in test [7] and in [9].
On to `c1ccc2c(c1)c1cccc3ccc4cccc2c4c31`, for which the molecule was classed as inactive in [1], in test [2], in test [3], in [4], in test [5] and in test [6]. Also, the outcome in test [7], in test [8] and in test [9] was inactive.
Turning to `Nc1cc(N)cc(C(=O)O)c1`, the result in test [1], in test [2], in test [3], in test [4], in test [5] and in test [6] was inactive. Moreover, the outcome in test [7], in [8] and in [9] was inactive.
As to `CSc1nnc(C(C)(C)C)c(=O)[nH]1`, the call in [1], in test [2], in [3], in test [4], in [5] and in test [6] was inactive. In addition, the call in [7], in test [8] and in test [9] was inactive.
`CC1(C)[C@@H]2CC[C@@]1(C)[C@H](O)C2`: the molecule was called inactive in [1], in [2], in test [3], in test [4], in [5] and in test [6]. The result in test [7], in test [8] and in [9] was inactive.
On to `COc1nc(C)nc(N)n1`, for which the outcome in [1], in test [2], in test [3], in test [4], in [5] and in test [6] was inactive. Also, the outcome in [7], in test [8] and in test [9] was inactive.
For the molecule `Cc1ccc(C(C)C)cc1O`, the molecule was classed as inactive in test [1], in test [2], in [3], in [4], in test [5] and in [6]. Besides, the outcome in test [7], in test [8] and in test [9] was inactive.
In the case of `CNCCCC12CCC(c3ccccc31)c1ccccc12`, the molecule was called inactive in test [1], in test [2], in test [5], in test [6], in test [7] and in [8]. The molecule was called inactive in test [9]. The AC50 in [3] and in test [4] was 11.1 µM (active) throughout.
In the case of `CC(C)=CCCC(C)CC=O` (centres undefined), the result in [1], in [2], in test [3], in test [4], in test [5] and in test [6] was inactive. Further, the call in test [7], in [8] and in test [9] was inactive.
Take `COc1cc(C)cc(O)c1`: the outcome in [1], in test [2], in test [3], in test [4], in test [5] and in test [6] was inactive. In addition, the result in test [7], in test [8] and in test [9] was inactive.
Regarding `CC(CCO)CCCC(C)(C)O` (centres undefined), the molecule was classed as inactive in [1], in test [2], in [3], in test [4], in test [5] and in [6]. Besides, the call in [7], in test [8] and in [9] was inactive.
Consider `CCCCCCCCCOC(C)=O`, for which the call in test [1], in test [2], in [3], in test [4], in test [5] and in test [6] was inactive. Besides, the call in test [7], in test [8] and in [9] was inactive.
Take `CCCC(=O)c1cc(O)c(O)cc1O`: the result in [1], in test [2], in test [3], in test [4], in [5] and in test [6] was inactive. Further, the result in [7], in test [8] and in test [9] was inactive.
In the case of `C#C[C@]1(O)CC[C@H]2[C@@H]3CCC4=Cc5oncc5C[C@]4(C)[C@H]3CC[C@@]21C`, the AC50 in test [1] was 41.2 µM (active); in test [4], 14.5 µM (active); in test [6], 26.2 µM (active); in test [9], 33.4 µM (active). Further, the outcome in test [2], in [3], in test [5], in test [7] and in test [8] was inactive.
Take `CC(C)[C@H]1CC[C@@H](C)CC1=O`: the result in test [1], in test [2], in test [3], in test [4], in [5] and in test [6] was inactive. The outcome in test [7], in [8] and in test [9] was inactive.
For the molecule `CCCCO`, the molecule was classed as inactive in [1], in [2], in test [3], in test [4], in [5] and in test [6]. The call in test [7], in test [8] and in test [9] was inactive.
With `C=C[Si](OCC)(OCC)OCC`, the result in [1], in [2], in [3], in [4], in [5] and in test [6] was inactive. Further, the molecule was called inactive in test [7], in [8] and in test [9].
As to `Cc1ccc(C(=O)c2cc(O)c(O)c([N+](=O)[O-])c2)cc1`, the outcome in test [1], in [2], in test [4], in test [5], in [6] and in [9] was inactive. Besides, the AC50 in test [3] is 26.3 µM (active); in test [7], 27.2 µM (active); in [8] it was 56 µM (active).
As for `C=C(C)[C@@H]1CCC2=CC(=O)C[C@@H](C)[C@]2(C)C1`, the molecule was called inactive in [1], in test [2], in test [3], in test [5], in test [7] and in test [9]. The values for the AC50 in test [4], in test [6] and in test [8] were 177 µM (active), 53.4 µM (active) and 116 µM (active), respectively.
In the case of `COc1cccc(OC)c1`, the molecule was called inactive in test [1], in [2], in test [3], in [4], in test [5] and in [6]. For the same molecule, the outcome in test [7], in test [8] and in test [9] was inactive.
Take `C[C@]12CC[C@H]3[C@@H](CCC4=CC(=O)CC[C@@]43C)[C@@H]1CC[C@@H]2C(=O)CO`: the outcome in [1], in [2], in test [3], in test [4], in test [5] and in [6] was inactive. In addition, the outcome in [7] and in test [9] was inactive. For the same molecule, the AC50 in [8] is 100 µM (active).
As to `NCCCN1CCOCC1`, the outcome in test [1], in test [2], in [3], in test [4], in [5] and in test [6] was inactive. The outcome in test [7], in test [8] and in [9] was inactive.
Regarding `Cc1ccc(C=O)cc1`, the result in test [1], in test [2], in [3], in test [4], in [5] and in test [6] was inactive. Besides, the outcome in test [7], in test [8] and in test [9] was inactive.
For `CC(C)(COC(=O)c1ccccc1)COC(=O)c1ccccc1`, the molecule was classed as inactive in test [1], in [2], in test [3], in test [4], in [5] and in test [6]. For the same molecule, the molecule was called inactive in test [7], in test [8] and in test [9].
Take `OCCN1CCNCC1`: the call in test [1], in [2], in [3], in [4], in test [5] and in [6] was inactive. Further, the outcome in test [7], in test [8] and in test [9] was inactive.
For the molecule `CC(=O)C=CC1=C(C)CCCC1(C)C`, the molecule was classed as inactive in test [1], in [2], in test [3], in [5], in [6] and in test [7]. For the same molecule, the result in test [8] and in test [9] was inactive. Besides, the AC50 in test [4] was 3.8 µM (active).
